Measles CPE: protection of cells from measles virus. Measles virus-infected cells, CPE protection, absorbance. protection (pct of control), % at 4 µM. 140,000 compounds, 1.5% hits. AID 841; in the data active = protection mostly above about 24%, no sharp cut-off; inactive = mostly below about 26%
CYP2C19 inhib: human CYP2C19 inhibition | AID 778 | inhibition, % at 5 µM | CYP2C19 Supersomes, luciferin-H EGE luminescence, 30 min | P33261 | 96,000 compounds, 21% hits;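 active = CYP2C19 inhibition above a set limit at 5 µM in the primary screen, cut at about 50% in these data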
CYP2C9 act: increases human cytochrome P450 2C9 activity; activation factor at 5 µM; P11712; 96,000 compounds, 1.4% hits; AID 1024; recombinant CYP2C9, luciferin-H conversion, luminescence; hits give high values; factor 1 = untreated enzyme, 0 = blocked;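 active = activation factor of 2 or more for CYP2C9 at a 5 µM dose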
Target sequence (P11712 whole entry, looked up): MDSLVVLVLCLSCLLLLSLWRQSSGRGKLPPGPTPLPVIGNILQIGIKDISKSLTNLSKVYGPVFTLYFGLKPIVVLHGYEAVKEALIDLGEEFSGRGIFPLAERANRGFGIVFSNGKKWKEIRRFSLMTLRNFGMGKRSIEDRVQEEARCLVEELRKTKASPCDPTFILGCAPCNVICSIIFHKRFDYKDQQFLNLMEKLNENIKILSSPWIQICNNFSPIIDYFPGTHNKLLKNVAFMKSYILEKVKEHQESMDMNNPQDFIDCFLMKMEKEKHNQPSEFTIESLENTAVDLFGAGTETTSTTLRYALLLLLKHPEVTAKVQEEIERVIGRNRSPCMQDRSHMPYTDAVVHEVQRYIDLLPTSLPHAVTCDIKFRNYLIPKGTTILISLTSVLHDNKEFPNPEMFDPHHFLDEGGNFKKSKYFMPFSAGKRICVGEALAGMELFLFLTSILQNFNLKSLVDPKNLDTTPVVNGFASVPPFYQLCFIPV
CYP2C9 inh: inhibitors of human CYP2C9; P11712; inhibition, % at 5 µM; AID 777; 96,000 compounds, 20% hits; CYP2C9 Supersomes, luciferin-H conversion, luminescence;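 active = blocking of liver enzyme CYP2C9 beyond about 50% at 5 µM, limit read from the data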
CYP2C19 activ: activators of human cytochrome P450 2C19. P33261. recombinant CYP2C19, luciferin-H EGE luminescence; hits give high values; 0 = fully inhibited enzyme, 1 = untreated enzyme. activation factor at 5 µM. 96,000 tested, under 10 active. AID 1025;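 active = activation factor of at least 2 at 5 µM in the primary screen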
Large screens that a line does not name were inactive. A selection: hits, their analogues and other compounds. The true share with any hit is near 22%.

Cn1c(=O)c2c(nc3sccn32)n(C)c1=O	none (no result: CYP2C19 inhib, CYP2C9 act, CYP2C9 inh, CYP2C19 activ)
CCCCC1CC(/C(C)=N/NC(N)=O)OC1=O (centres undefined)	none
CCOc1ccc(C(CCc2ccccc2)NC(=O)c2ccccc2OC)cc1OCC (centres undefined)	CYP2C19 inhib 64.3, CYP2C9 inh 84.9
O=C1NC(c2ccccc2)(C(F)(F)F)C(=O)N1Cc1cccnc1 (centres undefined)	CYP2C19 inhib 84, CYP2C9 inh 51
CC(C)(C)c1ccc(OCc2ccc(C(=O)N/N=C/c3ccc([N+](=O)[O-])cc3)o2)cc1	none
COC(=O)c1ccc(NC(=S)Nc2ccccc2)cc1	CYP2C19 inhib 52
N#CC1=C(SCC(=O)NCc2ccccc2)NC(=O)CC1c1ccco1 (centres undefined)	CYP2C19 inhib 67, CYP2C9 inh 88
CCCc1nc(SCC(=O)N2CCCc3ccccc32)c2c(=O)n(C)c(=O)n(C)c2n1	CYP2C9 inh 94
CCCCNc1ncnc2c1cnn2-c1ccc(Cl)cc1	CYP2C9 inh 70
COc1cc(C2c3c(-c4cc(C)cc(C)c4O)n[nH]c3C(=O)N2CCCO)cc(OC)c1OC (centres undefined)	none
CCc1ccc(NC(=O)Cc2ccc(-n3cccc3)cc2)cc1	none (no result: CYP2C19 inhib, CYP2C9 act, CYP2C9 inh, CYP2C19 activ)
Cc1onc(-c2c(Cl)cccc2Cl)c1C(=O)Nc1ccc2c(c1)OCO2	CYP2C9 inh 81
Cc1ccc(S(=O)(=O)/N=C2/NC(=O)/C(=C/c3ccc(Br)o3)S2)cc1	Measles CPE 24.6 (no result: CYP2C19 inhib, CYP2C9 act, CYP2C9 inh, CYP2C19 activ)
CC(C)N(C(=O)N1CCC(c2nc(-c3ccncc3)no2)CC1)C(C)C	CYP2C19 inhib 66
CCNS(=O)(=O)c1ccc2nc(NC(=O)/C=C/c3cc(OC)c(OC)c(OC)c3)sc2c1	none (no result: CYP2C19 inhib, CYP2C9 act, CYP2C9 inh, CYP2C19 activ)
CCSc1ccccc1C(=O)NCc1ccco1	none
COc1cc2cc(CN(Cc3cccnc3)C(=O)NCc3ccccc3)c(=O)[nH]c2cc1OC	Measles CPE 48, CYP2C19 inhib 52
CC1CCCC(C)N1C(=O)COC(=O)c1ccc(O)cc1 (centres undefined)	none
c1ccc(N2CCN(c3nc4cc5c(cc4s3)OCCO5)CC2)cc1	none
COc1cccc(/C=N/NC(=O)c2ccc([N+](=O)[O-])cc2Cl)c1O	none (no result: CYP2C19 inhib, CYP2C9 act, CYP2C9 inh, CYP2C19 activ)
COC(=O)c1sccc1OC(C)C(C)=O (centres undefined)	none
Cc1[nH]cnc1CSCc1ccc(F)cc1	none (no result: CYP2C19 inhib, CYP2C9 act, CYP2C9 inh, CYP2C19 activ)
CCOC(=O)C1=C(CSc2nccn2C)NC(=O)NC1c1ccc2c(c1)OCO2 (centres undefined)	CYP2C19 inhib 88
O=C1c2ccccc2C(=O)N1CCCON1C(=O)c2ccccc2C1=O	none (no result: CYP2C19 inhib, CYP2C9 act, CYP2C9 inh, CYP2C19 activ)
COc1nnc(-c2ccc(N3CCOCC3)c(NC(=O)c3ccco3)c2)c2ccccc12	CYP2C9 inh 65
CCOC(=O)C1=C(C)N(c2ccccc2)C(=O)/C1=C\c1cccs1	none (no result: CYP2C19 inhib, CYP2C9 act, CYP2C9 inh, CYP2C19 activ)
O=C(CSc1nnc(-c2ccncc2)n1-c1ccc(F)cc1)NNC(=O)c1cccc(O)c1	none (no result: CYP2C19 inhib, CYP2C9 act, CYP2C9 inh, CYP2C19 activ)
COc1ccc(-n2c(=S)[nH]c3ccccc32)cc1	CYP2C19 inhib 53.8
COc1ccc(C(=O)C(C)Oc2cccc(NC(=O)c3cccc([N+](=O)[O-])c3)c2)cc1 (centres undefined)	none (no result: CYP2C19 inhib, CYP2C9 act, CYP2C9 inh, CYP2C19 activ)
O=C(COC(=O)c1ccccc1Nc1ccccc1)NCc1ccccc1	none (no result: CYP2C19 inhib, CYP2C9 act, CYP2C9 inh, CYP2C19 activ)
COc1ccc(-c2nc(CSCC(=O)NCc3ccc4c(c3)OCO4)c(C)o2)cc1	CYP2C19 inhib 95, CYP2C9 inh 89
Cc1ccc(S(=O)(=O)Oc2ccc(/C=N/NC(=O)c3nn(C)cc3[N+](=O)[O-])cc2)cc1	none (no result: CYP2C19 inhib, CYP2C9 act, CYP2C9 inh, CYP2C19 activ)
O=C(c1cc(-c2ccccc2)on1)N1CCN(Cc2ccc3c(c2)OCO3)CC1	CYP2C19 inhib 70, CYP2C9 inh 68
Cc1cc(C)n(-c2nc3sc4c(c3c3nnc(SCC(N)=O)n23)CC(C)(C)OC4)n1	none (no result: CYP2C19 inhib, CYP2C9 act, CYP2C9 inh, CYP2C19 activ)
O=C(O)CSc1nc2ccccc2o1	none
Cc1ccccc1CSc1nccn1-c1ccccc1	CYP2C19 inhib 82, CYP2C9 inh 57
c1ccc(CSc2nnc(-c3cccs3)n2Cc2ccco2)cc1	none (no result: CYP2C19 inhib, CYP2C9 act, CYP2C9 inh, CYP2C19 activ)
COc1cccc(NC(=O)CSc2nc3c(oc4ccccc43)c(=O)[nH]2)c1	none (no result: CYP2C19 inhib, CYP2C9 act, CYP2C9 inh, CYP2C19 activ)
Cc1nn(Cc2c(F)c(F)c(F)c(F)c2F)c(C)c1NC(=O)c1ccc(COc2ccccc2Cl)o1	CYP2C19 inhib 53, CYP2C9 inh 59
CCOc1ccccc1N(CC(=O)O)S(=O)(=O)c1ccccc1	none
Cc1ccc(C(C)NC(=O)c2cc(C)oc2C)cc1 (centres undefined)	CYP2C19 inhib 77
CCOc1ccc(C(=O)NC(=S)NC2CCCC2)cc1[N+](=O)[O-]	none (no result: CYP2C19 inhib, CYP2C9 act, CYP2C9 inh, CYP2C19 activ)
Cc1ccc(NC(=O)NC(=O)N(C(C)C)S(C)(=O)=O)nc1	none (no result: CYP2C19 inhib, CYP2C9 act, CYP2C9 inh, CYP2C19 activ)
CCOC(=O)c1c(Nc2ccccc2N)cc(C)nc1C	CYP2C19 inhib 72
Clc1ccccc1OCc1nn2c(-c3ccncc3)nnc2s1	CYP2C19 inhib 100, CYP2C9 inh 80
CCOCCCNC(=O)CN1C(=O)/C(=C/c2ccccc2)Sc2ccccc21	none (no result: CYP2C19 inhib, CYP2C9 act, CYP2C9 inh, CYP2C19 activ)

From PubChem
